This is an account of results in publication PMC12864922, “TDP-43 directly inhibits mRNA accumulation in neurites through modulation of mRNA stability”.

First the molecules themselves.
B1: ENSMUSG00000031028.55|Tub (ssRNA)
RNA: GGGAGUUCUACAGUCCGACGAUCGCUUCGAUAUCCGCAUGCUAUGUGCCCCAAGGUCAACACACAUGCCCAGUCCUGGGUCAGUCCCCUGCUGCAGUGGUGUUAUCACACCGGAAAGCCUCUUCACCUGGAGGUACAGAGGGAGAGGAAGCACAAGCCUGGCUGCUGUGGCUCAGCCAUCCACUCAGCCUACGAGUCAGAGACAGUGGGUGUCCCGGGAAGCAGGGGUACAGUGAGUGUGUGUGUAUGUACAGGGCACUCAAGCUGUAUGUAGAAAAAGCUCUGGUGGUCAGCAGAAAGCACUCUCUUGCGGUCGCACUAGUGUGGAAUUCUCGGGUGUCAAGG
B2: ENSMUSG00000042529.483|Kcnj12 (ssRNA)
RNA: GGGAGUUCUACAGUCCGACGAUCGCUUCGAUAUCCGCAUGCUAUCUCUUUGAAUGCUACUGUGUUGAGAUGUGCGUCUCACUGGCCUCUGCCUGCCUCUCCCGCCUGCGGAGCACUUACACUUCCUGGGGCCCCUGCAGCUGGACCAUGUACAGGGCUCCCUGGGGCUUGUCCUCAGGGGCAGAGAAGGACAUGGUGGCAGCAGCACUGAGAACAGGAGCAUGGCCUCUCUCAGACCCCAGGGCAGUCAUUCAGUCUUUUCCAUGGACACUCCCCACCGCUCCACAUACUGCCUCCGCCUCAUCUCUUGCGGUCGCACUAGUGUGGAAUUCUCGGGUGUCAAGG
B3: ENSMUSG00000061578.627|Ksr2 (ssRNA)
RNA: GGGAGUUCUACAGUCCGACGAUCGCUUCGAUAUCCGCAUGCUAAGGGAGCAACCUAUAGGAAAUGCAAAGGCUUAGAGGGGACGGACAGCUCCCUGACCCUGGAUGGCCAGGAAUGGUGCUAGCUAGGGUGUGAGCCAAGCCCUUGAGGCUACUGUGAGUUAUGAGAUGUGUCCAACCCUCAGCCCACAGACUGCAUAUGCCCCAGGACAGCUGUGAAGGUGACCCAAUACAAAAUCGUAAACUAACUUAAAACCAUUAAGGGUUUUUGUUUUGUUGUUGUUUGCUGGCUUUUUGUUUUUUGGCUCUUGCGGUCGCACUAGUGUGGAAUUCUCGGGUGUCAAGG
B4: ENSMUSG00000042529.54|Kcnj12|94:101;234:238 (ssRNA)
RNA: GGGAGUUCUACAGUCCGACGAUCGCUUCGAUAUCCGCAUGCUAGCAAGGAGGUGACUUCUUGGGGUAGGGUUGCUCAGGAGUUAGGGACUCUGCUGGAGGCCUUAGGUGCAGGUCCCAGCCCCGGUGGGAGGAGGCACACAUACUACACUUCAUUGGUUUUUAACUUGGGCAAGACUGUUUACAAACAAAAACAAACAAACAAACAAUCAAAAAAAAAACCCACCCCACAAAACACAAGAAAACAUUAACAGGUGGUUCAAUUUUUAAAAUUCCUGCACACGGGACAGUUGGAAUUCUACUCACUCUUGCGGUCGCACUAGUGUGGAAUUCUCGGGUGUCAAGG
B5: ENSMUSG00000042529.244|Kcnj12|181:185 (ssRNA)
RNA: GGGAGUUCUACAGUCCGACGAUCGCUUCGAUAUCCGCAUGCUAAGAUAGGCUGGCUCCCAGGCACCUUGCUUCAGAUUCCAUGCUAAUUUCUAAUCUAGGAGAUUCCCCUAGGACCCGCUGCAGAGGCAUGGGCUCCUCUGUGGUCCUGGCCAGACCUCUGCCCCCAAAUCUCACUGACUGUUCUAGCCUUGGCCUUGGGGCCUAAGGGUGCAUUCAGCCUGGCACACCUUACCUGCCACUCACCUCUCUAUCUAGUUGUCGAGUCUAGGGAAGGGCAGAGGGUGGGUCCUGGCCACUGGGUGCUCUUGCGGUCGCACUAGUGUGGAAUUCUCGGGUGUCAAGG
B6: ENSMUSG00000031028.132|Tub|108:112;184:189 (ssRNA)
RNA: GGGAGUUCUACAGUCCGACGAUCGCUUCGAUAUCCGCAUGCUAGGGGAUGAUAGGAGUCAUCCAGUAGACUCCCUACAUCAGGGCUCUCAGCAGCCCCAGCACAACACCUAUGACACACACACAGGAUCUAGGUCACCAUUCAAGUAAUGCAUACCUUCAGGAAGAAUGUCCUCUCUGGGAAGACUCAGCUCCCAUUAUUGCCAGCAUGCCAUGAUCAGUGAGGGCACACACCCAUGCUUAGGGGGAUGGCGCAGGGUGAGGGGAGCAGAGGAUAUUUUAGGGCCACAAGAGCUCAGAGGUAGCUCUUGCGGUCGCACUAGUGUGGAAUUCUCGGGUGUCAAGG
B7: ENSMUSG00000032194.60|Kank2 (ssRNA)
RNA: GGGAGUUCUACAGUCCGACGAUCGCUUCGAUAUCCGCAUGCUAAGGGGGGGCAAGAAGAGAAAAUACUGUAUUCUUGAGUCAUUGUUAGGGGAUGGGAGGGGUCAGAAUUCAGUUGCUAAAUUUGAAUGUCACUGGAAUGUUACAGUGUCUAUUGUCUCCUCAUCUUUACAGCAGGUCUCCACAAAGCCUGCUCACCACCCUUUGUCACCUCAUUUCAUUGUCUAGUGUACAAUAGGGUCUUGUCCACUGCCCUCCACCUCCAGACUGUGUCUUCAGGGCCUGGGGUGUCUCUUGUGAUUGCUCUCUUGCGGUCGCACUAGUGUGGAAUUCUCGGGUGUCAAGG
B8: ENSMUSG00000061578.444|Ksr2 (ssRNA)
RNA: GGGAGUUCUACAGUCCGACGAUCGCUUCGAUAUCCGCAUGCUAAAUCCUUCAAGACAGAAGUUUCAGAGGGGAUAGUUCCUUCUAACCUUGUACUGGGACAUCAUCUAUGUCCCCAUCCCCAGAGCUGAAUUAGAGACACCAAGUAGCCUCUUGGGUUGUUUUGUGGGGUGUUCCCCUUGCUGGUCAAAGGAGUGGAAAGCCACCUUGCUGUAAAUGCUCUUGUUUUCUGUAGCAAUCUUGAACUCUUUUUUUUUUUUGUUCGUUUGUUUGUUUGUUUGUUUGUUUGUUUUUUCAAGACAGGGCUCUUGCGGUCGCACUAGUGUGGAAUUCUCGGGUGUCAAGG
B9: ENSMUSG00000058297.14|Spock2 (ssRNA)
RNA: GGGAGUUCUACAGUCCGACGAUCGCUUCGAUAUCCGCAUGCUAUGAUGGAGGCUACAUCUGGUAGAUAGCCCUCGACGGCCUCGGCAGGCCAGGGUGCCGACGGCCAGAAAGACAGGCCAGAAGAGACCUGGACAACAGCAGGCAACUUAGCAAAUGGAUCCGGAAGUCAGUGCGGAGGACCCUGGCUCCAGUGGGGGAGGACUGGGGAGUGUGGCUUGUGUGUAUGUGUGAUAUGAGAUGUGUGUGUAUGAUGUGAGAUGUGAGUGUGUGAUGUGAGAUGUGUGUAUGUGAGAUGUGUGUGUCUCUUGCGGUCGCACUAGUGUGGAAUUCUCGGGUGUCAAGG

In all, about 9,900 sequences were measured (“r (bound/input frequency ratio)”: median about 0.7, highest 2% from about 6.5 on). This is one part of a sample in which the highest values are shown more often than they occur.

For the assay, the target named is TDP-43 (Homo sapiens, UniProt Q13148 1-414). Nature of the assay: RNA Bind-n-Seq with designed 260-mer pool; 25 mM Tris-HCl, 150 mM KCl, 3 mM MgCl2, BSA (printed 500 mg/mL), 20 units/mL SUPERase IN; pH not stated; 500 nM RNA pool, 1 h, 4 C; TDP-43 5, 50, 500 nM; high values mean tight binding. The conditions noted are these: protein: recombinant; tags: SBP (GST cleaved off with PreScission; pGEX-GST-SBP). A digest of the protocol: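 In 25 mM Tris-HCl, 150 mM KCl, 3 mM MgCl2, BSA and SUPERase IN, 500 nM of an in vitro-transcribed 260-nt 3′ UTR oligo pool was incubated for 1 h at 4 °C with SBP-tagged TDP-43 (5, 50 or 500 nM) captured on streptavidin beads. RNA remaining after washes was biotin-eluted, reverse transcribed, PCR-amplified and sequenced. Binding, R, is the bound-sample abundance of each oligo, normalized to mapped reads, divided by its abundance in input. Each duplicate used a separate, independent protein batch.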
Sequence of TDP-43 (Q13148 whole entry): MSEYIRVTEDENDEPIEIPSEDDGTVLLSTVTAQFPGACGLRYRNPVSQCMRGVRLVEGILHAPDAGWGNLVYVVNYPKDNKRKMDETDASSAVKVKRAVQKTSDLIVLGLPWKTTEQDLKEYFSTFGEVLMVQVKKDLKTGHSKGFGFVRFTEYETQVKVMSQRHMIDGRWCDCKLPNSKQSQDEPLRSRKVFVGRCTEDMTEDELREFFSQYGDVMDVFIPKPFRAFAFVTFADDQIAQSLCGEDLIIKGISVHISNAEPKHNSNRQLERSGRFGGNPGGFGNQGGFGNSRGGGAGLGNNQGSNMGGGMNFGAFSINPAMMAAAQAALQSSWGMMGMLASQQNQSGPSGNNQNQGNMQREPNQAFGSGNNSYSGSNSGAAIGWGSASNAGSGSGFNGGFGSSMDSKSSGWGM
Turning to B1, the binding signal is 0.773 R (bound/input frequency ratio).
For the molecule B2, the binding signal was 0.21 R (bound/input frequency ratio).
Next, B3: 0.542 R (bound/input frequency ratio).
Regarding B4, the binding signal was 0.46 R (bound/input frequency ratio).
Turning to B5, the binding signal is 1.24 R (bound/input frequency ratio).
Next, B6: 0.891 R (bound/input frequency ratio); B7: 2.47 R (bound/input frequency ratio).
For B8, the binding signal was 2.36 R (bound/input frequency ratio).
For the molecule B9, the binding signal is 8.13 R (bound/input frequency ratio).
